# Test results: PubChem BioAssay (NCI)
# About 83,000 compounds went through this panel and 20% of them were active in at least one assay; those are over-represented in the sample as a whole.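 Testing used 96-well plates and a 48-hour single-concentration exposure. Example: -40 means 40% of the starting cells died.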 Values without a mark were called inactive. Active and inactive are the calls of the source. Rule for the calls: active = growth percent below 10; inactive = the rest.
# Columns and labels:
# Experiment in all cases: NCI-60 one-dose screen, 48 h (100 = growth as untreated, 0 = no growth, -100 = all killed)
# Settings in all cases: 10 µM unless noted
# [1] = test system: HCT-15 colon
# [2] = test system: HT29 colon
# [3] = test system: SNB-75 CNS
# [4] = test system: SNB-19 CNS
# [5] = test system: U251 CNS
# [6] = test system: PC-3 prostate
# [7] = test system: SK-MEL-5 melanoma
# [8] = test system: UACC-62 melanoma
# [9] = test system: SK-MEL-28 melanoma
# [10] = test system: SK-MEL-2 melanoma
# [11] = test system: EKVX NSCLC
# [12] = test system: SN12C renal
# [13] = test system: UO-31 renal
# [14] = test system: TK-10 renal
# [15] = test system: ACHN renal
# [16] = test system: CAKI-1 renal
# [17] = test system: A498 renal
# [18] = test system: CCRF-CEM leukemia
# [19] = test system: MOLT-4 leukemia
Compound,growth [1],growth [2] [%],growth [3] [%],growth [4] [%],growth [5] [%],growth [6] [%],growth [7] [%],growth [8] [%],growth [9] [%],growth [10] [%],growth [11] [%],growth [12] [%],growth [13] [%],growth [14] [%],growth [15] [%],growth [16] [%],growth [17] [%],growth [18],growth [19]
COC(=O)[C@]12CC[C@@H](C(C)=O)[C@@H]1[C@H]1CC[C@@H]3[C@@]4(C)C/C(=C/c5cccnc5)C(=O)C(C)(C)[C@@H]4CC[C@@]3(C)[C@]1(C)CC2,23.2%,16.5,110,67.7,56.6,24.4,39.8,34.5,31.5,68.1,85.8,57.7,56.6,133,32.5,51,80.6,7.57% (active),5.47% (active)
CC(C)c1cc(C(=O)O)c(O)c(C(C)C)c1.CC(C)c1cc(C(=O)O)c(O)c(C(C)C)c1.[Mn],108%,119,106,91.6,98.3,98.2,94.3,94.9,113,118,102,101,85.5,106,103,100,126,95.1%,99.2%
O=C1OC(c2ccc(Cl)c(Cl)c2)=C/C1=C/c1cccc([N+](=O)[O-])c1,99.1%,93.7,92.9,94.9,99.2,97.9,102,88.7,105,102,91.8,93,68,179,100,91.3,101,103%,103%
COc1cc2nc(Cl)nc(Nc3cccc(C(=O)/C=C/c4ccc(F)cc4)c3)c2cc1OC,-4.45% (active),16.1,88.3,50.1,32.6,46.4,73.4,51.5,62.6,93.9,71.1,51.6,53.9,155,20,56.5,86.5,15.5%,35.7%
Cc1ccc(S(=O)(=O)Nc2ccc(-c3cc(-c4cccc(F)c4)c(C#N)c(=O)[nH]3)cc2)cc1,58.2%,54.6,85,84.3,71,68.8,82,60.3,97.4,112,83.4,83.7,68.6,115,91.3,60.2,85.2,68.4%,76.9%
CC1c2ccccc2N(S(=O)(=O)c2ccccc2)C1C (stereo not drawn),70.5%,67.8,86,91.5,88,81.4,89.2,71.6,92.1,76.5,92.5,105,75.7,100,93.6,74.5,104,78.2%,75.1%
CC(C)(C)n1cc(-c2ccnc(NCCCNS(=O)(=O)c3ccc(Cl)cc3)c2)c(-c2cccc(F)c2)n1,9.66% (active),27.6,76.5,80,61.7,49.7,70.7,84.6,89.4,88.4,56.2,73.9,66.5,111,80.8,77.9,108,66.7%,55.1%
